Experimental data reported in PubChem BioAssay.
Calls of active or inactive are those of the source.

What was measured:
[1] = test system: Human papillomavirus type 1a protein E7 (residues 44-93); assay: small molecules binding HPV E7 44-93 – biochemical, small-molecule microarray, residues 44-93, 635 nm fluorescence, primary screen (AID 1108); details: fluorescence 635 nm, higher = more signal;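 further: E7 fragment applied at 1 µg/mL in TBST for 1 h at 4 C; score combines spot fluorescence with its signal to noise ratio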
[2] = hepatitis C replication reporter changes, two-sided – Huh7 cells, luciferase reporter, HCV replication inhibitor project, primary screen (AID 1109); details: Huh7 HCV replicon luciferase reporter, 48 h; higher = more signal;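 further: huh7 hepatoma cells harbouring a luciferase neomycin HCV replicon reporter; luciferase luminescence as measure of HCV replicon replication; test concentration not given here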
[3] = target: Left-right determination factor 2 (Homo sapiens) (UniProt O00292); assay: small molecules binding LEFTY2 protein – biochemical, small-molecule microarray, 635 nm fluorescence scan, primary screen (AID 1110); details: higher = more signal
[4] = target: Calmodulin-1 (Homo sapiens) (UniProt P0DP23); assay: small molecules binding calmodulin-1 with EGTA – biochemical, small-molecule microarray, Cy5-labelled CALM1, profiling panel (AID 1111); details: Cy5-CALM1 binding fluorescence, higher = more signal;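 further: labelled calmodulin applied in Tris saline Tween buffer holding calcium plus EGTA and DTT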
[5] = target: Calmodulin-1 (Homo sapiens) (UniProt P0DP23); assay: small molecules binding Ca-loaded calmodulin-1 – biochemical, small-molecule microarray, Cy5-labelled CALM1, plus calcium, artefact control for SMM control-protein annotation, profiling panel (AID 1112); details: Cy5-CALM1 binding fluorescence, higher = more signal;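 further: score merges spot fluorescence with signal to noise from triplicate slides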
[6] = probe aWnt5a binding to arrayed compounds – biochemical, biotinylated probe, 635/667 nm fluorescence, primary screen (AID 1113); details: small-molecule microarray, higher = more signal;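 further: score merges 667 nm fluorescence intensity with signal-to-noise per printed feature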
[7] = probe aShh binding to arrayed compounds – biochemical, biotinylated probe, 635/667 nm fluorescence, primary screen (AID 1114); details: small-molecule microarray, higher = more signal;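 further: probe is biotin-labelled aShh protein from a stem cell growth factor screen; measures binding of labelled protein to compounds printed on the slide; score merges feature fluorescence at 667 nm with signal-to-noise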
[8] = probe aNog binding to arrayed compounds – biochemical, biotinylated probe, 635/667 nm fluorescence, primary screen (AID 1115); details: small-molecule microarray, higher = more signal;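 further: probe is biotinylated aNog protein used at 0.15 µg/mL for 1 h at 4 C; z-score combines 667 nm fluorescence of each spot with its signal to noise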
[9] = target: Torsin-1A-interacting protein 1 (Homo sapiens) (UniProt Q5JTV8); assay: compound microarray binding of lysate hLAP1 – cell lysate, small-molecule microarray, COS7 lysate, 635/667 nm fluorescence, primary screen (AID 1116); details: 635 nm fluorescence, higher = more signal
[10] = target: Alpha-bungarotoxin (Bungarus multicinctus) (UniProt P60615); assay: compounds binding labelled alpha-BTX control protein – biochemical, small-molecule microarray, Alexa647 label, 635/667 nm fluorescence, artefact control for SMM control protein annotation, profiling panel (AID 1117); details: alpha-BTX-A647 binding fluorescence, higher = more signal
Albumin (Bos taurus) = Albumin (Bos taurus) (UniProt P02769); assay: compounds binding labelled BSA control protein – biochemical, small-molecule microarray, Alexa647 label, 635/667 nm fluorescence, artefact control for SMM control protein annotation, profiling panel (AID 1118); details: BSA-A647 binding, fluorescence 635 nm, higher = more signal;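 further: score merges 667 nm emission intensity and signal-to-noise per printed compound spot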
[11] = probe aXIP binding to arrayed compounds – biochemical, NeuroSMM set, 635/667 nm fluorescence, primary screen (AID 1119); details: small-molecule microarray, higher = more signal, called active from +8 up or from −8 down;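 further: probe is the protein aXip251-270 applied at 1 µg/mL to compound-printed slides; binding of probe to printed compounds measured as 667 nm fluorescence plus signal to noise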
[12] = probe aNOTCH3 binding on compound microarray – biochemical, small-molecule microarray, 635/667 nm fluorescence, primary screen (AID 1120); details: higher = more signal;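 further: probe is a biotin-tagged antibody raised against NOTCH3 rather than NOTCH3 protein; score merges spot fluorescence near 667 nm with spot signal to noise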
[13] = probe aNOTCH2 binding on compound microarray – biochemical, small-molecule microarray, 635/667 nm fluorescence, primary screen (AID 1121); details: higher = more signal;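 further: score merges feature fluorescence read at 667 nm with its signal to noise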
[14] = target: Carbonic anhydrase 2 (Homo sapiens) (UniProt P00918); assay: compounds binding carbonic anhydrase 2 – biochemical, small-molecule microarray, Alexa647-labelled CAII, profiling panel (AID 1122); details: CAII-A647 binding fluorescence, higher = more signal
[15] = COS7 lysate on small-molecule microarray, probe aHis, 635 nm (AID 1123); details: COS7 cell lysate, fluorescence, higher = more signal;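 further: z-score combines 667nm fluorescence intensity with signal-to-noise per printed compound spot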
[16] = probe aLAP1 signal on lysate-treated microarray – cell lysate, small-molecule microarray, COS7 lysate, primary screen (AID 1124); details: probe aLAP1, fluorescence, higher = more signal;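 further: lysate comes from COS7 cells expressing LAP1 and is applied at 0.3 µg/mL; score merges spot fluorescence near 667 nm with signal-to-noise over triplicate slides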
Sam68 (KHDRBS1) = assay: compounds binding KHDRBS1 protein – biochemical, small-molecule microarray, 635 nm fluorescence, primary screen (AID 1125); details: higher = more signal;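 further: score merges 667 nm channel intensity with signal to noise over triplicate slides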
[17] = test system: Chordin-like protein 2 (CHRDL2); assay: compounds binding chordin-like 2 – biochemical, small-molecule microarray, 635 nm fluorescence, primary screen (AID 1126); details: fluorescence 635 nm, higher = more signal;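 further: printed compound slides probed with Chrdl2 protein at 4 µg/mL for 1 h at 4 C; score merges 667 nm emission intensity with signal to noise over three replicate slides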
[18] = target: Concanavalin-A (Canavalia ensiformis) (UniProt P02866); assay: compounds binding concanavalin A lectin – biochemical, small-molecule microarray, Alexa647 label, 635 nm, artefact control for SMM control protein annotation, primary screen (AID 1127); details: ConA-A647 binding fluorescence, higher = more signal;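 further: z combines 667 nm emission intensity with signal-to-noise across three replicate slides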
Chain of Concanavalin-A (Canavalia ensiformis) (P02866 whole entry, looked up): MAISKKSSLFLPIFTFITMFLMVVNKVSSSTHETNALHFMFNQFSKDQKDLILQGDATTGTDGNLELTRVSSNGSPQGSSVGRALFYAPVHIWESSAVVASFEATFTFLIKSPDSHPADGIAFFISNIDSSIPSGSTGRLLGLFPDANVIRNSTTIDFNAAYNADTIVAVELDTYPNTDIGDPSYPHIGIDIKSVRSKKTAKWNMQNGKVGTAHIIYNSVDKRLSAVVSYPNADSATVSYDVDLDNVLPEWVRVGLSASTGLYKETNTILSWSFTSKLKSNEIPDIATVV

Chain of Alpha-bungarotoxin (Bungarus multicinctus) (P60615 whole entry, looked up): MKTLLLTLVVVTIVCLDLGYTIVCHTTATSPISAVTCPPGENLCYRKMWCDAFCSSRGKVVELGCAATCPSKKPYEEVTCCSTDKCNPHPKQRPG
Chain of Torsin-1A-interacting protein 1 (Homo sapiens) (Q5JTV8 whole entry, looked up): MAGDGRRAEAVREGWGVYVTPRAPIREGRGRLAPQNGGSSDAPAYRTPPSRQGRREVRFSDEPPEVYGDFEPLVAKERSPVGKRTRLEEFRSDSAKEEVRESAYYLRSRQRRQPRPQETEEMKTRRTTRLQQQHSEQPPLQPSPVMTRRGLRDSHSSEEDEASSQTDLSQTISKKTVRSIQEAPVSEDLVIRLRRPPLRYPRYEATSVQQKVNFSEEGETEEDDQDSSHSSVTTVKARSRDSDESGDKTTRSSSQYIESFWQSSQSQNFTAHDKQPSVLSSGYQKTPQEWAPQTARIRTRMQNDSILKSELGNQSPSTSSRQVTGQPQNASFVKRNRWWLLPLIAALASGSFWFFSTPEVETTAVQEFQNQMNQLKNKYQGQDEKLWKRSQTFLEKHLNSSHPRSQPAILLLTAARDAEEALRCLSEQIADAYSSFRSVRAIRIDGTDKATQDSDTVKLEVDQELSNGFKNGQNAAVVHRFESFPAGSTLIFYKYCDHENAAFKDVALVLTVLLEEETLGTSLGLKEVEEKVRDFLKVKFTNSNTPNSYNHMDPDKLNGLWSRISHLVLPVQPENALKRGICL
Chain of Albumin (Bos taurus) (P02769 whole entry, looked up): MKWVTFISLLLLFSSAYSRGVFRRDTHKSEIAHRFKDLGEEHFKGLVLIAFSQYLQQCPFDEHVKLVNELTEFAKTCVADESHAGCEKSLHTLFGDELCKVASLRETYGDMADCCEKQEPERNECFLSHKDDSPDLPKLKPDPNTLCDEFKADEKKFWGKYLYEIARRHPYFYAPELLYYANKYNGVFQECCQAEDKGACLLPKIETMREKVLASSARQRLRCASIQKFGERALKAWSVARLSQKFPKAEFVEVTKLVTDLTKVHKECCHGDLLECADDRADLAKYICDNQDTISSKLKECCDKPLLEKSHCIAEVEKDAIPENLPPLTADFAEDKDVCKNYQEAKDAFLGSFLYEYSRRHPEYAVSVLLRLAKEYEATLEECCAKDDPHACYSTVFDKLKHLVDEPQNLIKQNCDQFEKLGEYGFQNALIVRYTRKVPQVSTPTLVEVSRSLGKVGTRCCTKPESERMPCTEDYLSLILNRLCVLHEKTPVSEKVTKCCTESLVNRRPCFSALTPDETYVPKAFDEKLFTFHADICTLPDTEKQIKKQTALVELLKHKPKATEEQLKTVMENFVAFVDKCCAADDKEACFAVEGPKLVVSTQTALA
Chain of Left-right determination factor 2 (Homo sapiens) (O00292 whole entry, looked up): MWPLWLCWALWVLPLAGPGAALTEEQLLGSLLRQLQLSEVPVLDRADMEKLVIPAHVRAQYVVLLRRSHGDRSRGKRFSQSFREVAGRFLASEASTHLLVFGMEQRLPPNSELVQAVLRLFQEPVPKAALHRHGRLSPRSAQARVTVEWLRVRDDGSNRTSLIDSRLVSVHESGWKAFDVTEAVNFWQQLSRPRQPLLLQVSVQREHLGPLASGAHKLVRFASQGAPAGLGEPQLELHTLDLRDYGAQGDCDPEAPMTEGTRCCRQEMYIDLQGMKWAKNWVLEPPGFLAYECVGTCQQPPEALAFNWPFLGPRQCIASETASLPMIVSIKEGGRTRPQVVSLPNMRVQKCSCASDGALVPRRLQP

SMILES | composite z-score [1] | z-score [2] | composite z-score [3] | composite z-score [4] | composite z-score [5] | composite z-score [6] | composite z-score [7] | composite z-score [8] | composite z-score [9] | composite z-score [10] | composite z-score (Albumin (Bos taurus)) | composite Z-score [11] | composite z-score [12] | composite z-score [13] | composite z-score [14] | composite z-score [15] | composite z-score [16] | composite z-score (Sam68 (KHDRBS1)) | composite z-score [17] | composite z-score [18]
CCOC(=O)[C@H](CC(C)C)NC(=O)CCC1CC(OC(=O)NCCc2ccc(F)cc2)CC2(CCCC(COC(=O)NCCOc3ccccc3)O2)O1 (stereo not given in full) | 1.36 | -0.972 | 1.16 | 1.02 | -0.129 | -0.15 | -0.13 | -0.0965 | 0.531 | 0.947 | 0.671 | 0.0308 (inactive) | 0.0496 | -0.0971 | 0.193 | 1.31 | -0.0164 | 1.23 | 0.324 | 0.931
COC(=O)[C@H]1[C@@H](O)[C@@]2(O)c3ccccc3O[C@@]2(c2ccccc2)[C@@H]1c1ccccc1 | -0.673 | -0.1 | 0.401 | -0.449 | -0.336 | -0.156 | 0.0815 | -0.136 | 0.096 | -0.516 | -0.642 | 1.97 (inactive) | -0.1 | -0.133 | 0.18 | 0.19 | -0.221 | -0.926 | 0.14 | -0.246
Cc1ccc(S(=O)(=O)OC[C@H]2CN3[C@H](c4ccc(Br)cc4)[C@@H](C)CC[C@H]3C(=O)O2)cc1 | 0.226 | -1.02 | 0.119 | 0.946 | -0.265 | -0.0462 | 0.0141 | -0.12 | 0.0859 | 0.934 | 0.122 | -0.446 (inactive) | -0.0918 | -0.147 | 0.366 | 0.393 | 0.0759 | 0.893 | 0.0388 | 0.818
O=C1[C@H]2[C@H]3[C@H](O)[C@H](O)CC(=NOCc4ccccc4)[C@@H]3CC[C@H]2C(=O)N1C[C@@H]1CCCO1 | -0.236 | 0.189 | 0.316 | 0.583 | -0.0696 | -0.117 | -0.0553 | -0.158 | -0.126 | 0.879 | 0.0904 | -0.207 (inactive) | -0.187 | -0.0621 | -0.026 | 0.369 | 0.279 | -0.361 | 0.332 | 0.603
CCOC(=O)NN=C1C[C@@H](O)[C@@H](O)[C@@H]2[C@@H]3C(=O)N(C(C)(C)C)C(=O)[C@@H]3CC[C@H]12 | 0.217 | -0.0742 | 0.481 | -0.0749 | -0.913 | 0.0068 | 0.108 | -0.171 | 0.0059 | -0.0211 | -0.385 | 0.288 (inactive) | 0.0431 | 0.272 | -0.257 | -0.227 | -0.207 | 0.129 | 0.743 | 0.383
CO[C@H]1COC(=O)[C@@H](C)COC(=O)[C@H](C)NC(=O)CC=C[C@H]1C | -0.328 | -0.399 | 1.28 | -0.451 | -1.98 | -0.178 | -0.243 | -0.379 | -0.15 | -0.354 | -0.859 | 0.111 (inactive) | -0.038 | -0.0907 | -0.328 | -0.866 | -0.225 | 0.486 | 1.27 | -0.99
CCOC(=O)NN=C1C[C@@H](O)[C@@H](O)[C@@H]2[C@@H]3C(=O)N([C@@H](C)c4ccccc4)C(=O)[C@@H]3CC[C@@H]12 | 0.207 | 0.0672 | 0.937 | -0.762 | -2.03 | -0.191 | -0.476 | -0.12 | 1.41 | -0.778 | -0.899 | -0.491 (inactive) | 0.119 | -0.0968 | -0.0526 | -0.374 | 0.129 | 1.23 | 1.02 | -1.09
C[C@@H]1CC[C@H]2C(=O)O[C@@H](COc3ccc(C(C)(C)C)cc3)CN2[C@@H]1c1ccc(Br)cc1 | -0.631 | -0.0485 | -0.403 | -0.121 | 0.578 | -0.179 | -0.289 | 0.105 | -0.319 | 0 | 0.0192 | -0.695 (inactive) | -0.21 | -0.14 | -0.408 | -0.0056 | -0.239 | -0.558 | -0.614 | -0.619
CC(CCN1CCCc2nc(C)c(C)cc21)=NOC(C)CN1CCCCc2nc(C)c(C)cc21 (stereo not given) | 1.35 | -1.66 | 0.984 | 0.341 | -0.568 | 0.159 | 0.689 | 0.57 | 0.436 | 0.714 | -0.0931 | 1.62 (inactive) | 0.539 | 0.101 | 0.618 | 0.84 | 0.247 | 1.3 | 1.06 | 1.01
CCOC(=O)[C@H](CC(C)C)NC(=O)CCC1CC(OC(=O)NCCc2ccc(F)cc2)CC2(CCCC(COC(=O)NCC(c3ccccc3)c3ccccc3)O2)O1 (stereo not given in full) | 0.776 | 0.612 | 0.319 | 0.479 | -0.476 | -0.152 | -0.214 | -0.501 | 0.145 | 0.71 | 0.436 | 0.428 (inactive) | 0.0372 | -0.108 | 0.349 | -0.0758 | 0.0521 | 1.11 | 0.609 | 1.1
COC(=O)CC=C[C@H](C)[C@@H](OCc1cccc(Br)c1)[C@@H](C)[C@H](OC)C1CCCCC1 | -0.835 | -0.291 | 0.388 | -0.893 | -1.07 | -0.0944 | -0.282 | -0.449 | -0.343 | -0.308 | -1.15 | 0.143 (inactive) | -0.0914 | -0.124 | 0.0679 | -0.504 | -0.0998 | -0.446 | 0.652 | -1.23
O=C1C[C@@H](O)[C@@H](O)[C@@H]2[C@@H]3C(=O)N(C[C@@H]4CCCO4)C(=O)[C@@H]3CC[C@@H]12 | 0.27 | -0.321 | 0.723 | 0.187 | -0.426 | -0.0239 | -0.106 | -0.303 | 0.119 | 0.506 | -0.0039 | -0.286 (inactive) | 0.0547 | -0.111 | -0.0061 | 0.725 | 0.181 | 0.666 | 0.348 | 0.852
